The list is not random: actives were taken first. Their share in the collection is about 5.1%.
TMEM16A act: activators or potentiators of mouse TMEM16A chloride channel; Q8BHY3; HEK293 TMEM16A/YFP-H148Q/I152L, iodide quench fluorescence; stronger effect = lower value; B-score at 10 µM; 340,000 compounds, 0.3% hits; AID 623877;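 active = fluorescence-ratio B-score plate-corrected deviation score at least 3 library SD below zero, with starting fluorescence score within 5 deviations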;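 also: channel opened by trigger with iodide after compound preincubation; score built on the fluorescence ratio of max minus min over baseline; more negative score means more quench and so TMEM16A activation or potentiation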
CRFR2-BP ag: agonists of human CRF-binding protein/CRF-R2 receptor complex. 350,000 compounds, 0.46% hits. HEK293 CRF-R2/CRF-BP, calcium dye fluorescence (FLIPR); percent of saturating CRF peptide response. activation, % at 13.2 µM;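 active = activation of at least 50%, plus an integration ratio under a set limit after plate pattern correction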;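 also: plate controls were neutral control wells without compound for no effect and CRF at EC100 for full effect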
MPTP block: permeability transition pore inhibition | isolated mouse mitochondria, Ca2+ swelling absorbance, 30 min | inhibition, % at 10 µM | 360,000 compounds, 1.4% hits;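 active = inhibition of 50% or more, scaled per plate between neutral and stimulator controls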;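 also: 0% = DMSO wells given calcium and 100% = 1 mM EGTA wells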
CRFBP-R2 block: blocks CRF-induced signaling of the CRF-BP/CRF-R2 complex; HEK293 CRF-R2/CRF-BP, CRF-induced calcium fluorescence; 350,000 compounds, 0.59% hits; inhibition, % at 11.8 µM; AID 588475;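 active = inhibition of the ligand-induced calcium signal above about 50% at the single tested concentration, limit read from the data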
GRIN3A LBD mod: modulators (binders) of human NR3A ligand-binding domain; NR3A LBD differential scanning fluorimetry, Tm shift; 0% = protein alone, 100% = glycine-bound protein; 340,000 compounds, 2.5% hits; Tm shift relative to glycine control, % at 25 µM; AID 1259313;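 active = melting temperature shift of at least 10% of the positive control shift, at one fixed dose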
TMEM16A inh: mouse TMEM16A channel inhibition, primary screen; Q8BHY3; HEK293 TMEM16A/YFP iodide influx fluorescence, ionomycin; normalized B-score (activity score, 25-100; higher = stronger inhibition) at 10 µM; 310,000 compounds, 1.2% hits;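 active = ratio plate-corrected score three or more library SD toward inhibition, starting fluorescence score within five deviations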;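 also: score derived from kinetic fluorescence span divided by baseline fluorescence per well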
Starred values were filed as active, the others as inactive; i = inactive; nt = no result shown.

SMILES	TMEM16A act	CRFR2-BP ag	MPTP block	CRFBP-R2 block	GRIN3A LBD mod	TMEM16A inh
CCOc1ccc(NS(=O)(=O)c2ccc(C(=O)N3CC(C)OC(C)C3)cc2)cc1 (stereo not drawn)	i	108*	-2	-27	1	nt
CC(C)(C)c1cc[n+](C2=C([O-])c3ccccc3C(=O)/C2=N\S(=O)(=O)c2cccs2)cc1	i	-2	3	-1	0	i
CS(=O)(=O)c1ccc(C(=O)CN2C(=O)NC3(CCCc4ccccc43)C2=O)cc1 (stereo not drawn)	i	0	0	53*	0	nt
S=C(Nc1ccc2cn[nH]c2c1)Nc1ccc(Cl)cc1Cl	i	0	-2	-12	13*	i
COc1cc(OC)cc(C(=O)NCC(=O)OCc2cc(=O)oc3cc(OC)ccc23)c1	i	-1	2	105*	-2	i
COc1ccc(OCCOC(=O)Nc2ccccc2)cc1	i	-2	-1	14	33*	i
O=C(Nc1cccc(S(=O)(=O)N2CCCCCC2)c1)C1CCN(C(=O)c2ccc(F)cc2)CC1	i	-1	-4	-5	-5	i
CN(Cc1cn(Cc2cccc(Cl)c2)nn1)C1CN(Cc2cn(Cc3cccc(Cl)c3)nn2)S(=O)(=O)C1 (stereo not drawn)	nt	nt	0	nt	nt	nt
Cc1cccc(N2CCN(S(=O)(=O)c3ccc(Cl)nc3)CC2C)c1 (stereo not drawn)	i	0	0	76*	3	nt
Cc1ccc(S(=O)(=O)N2CCOC23CCN(S(=O)(=O)c2c(C)cc(C)cc2C)CC3)cc1	i	4	-1	8	-2	i
CS(=O)(=O)c1ccccc1C(=O)Nc1ccc(S(=O)(=O)N2CCCC2)cc1	i	-2	-1	2	2	nt
CC(C)S(=O)(=O)c1csc(C(=O)NN)c1Cl	i	3	2	7	-2	i
Cc1ccc(S(=O)(=O)NCc2ccccc2)cc1C(=O)N1CCN(S(=O)(=O)c2ccccc2F)CC1	nt	-2	-1	2	nt	nt
Cc1cccc(Nc2nc(N)c([N+](=O)[O-])c(N3CC(C)OC(C)C3)n2)c1 (stereo not drawn)	i	0	0	-41	-3	i
COc1ccc(NC(=S)NNc2ccc(S(=O)(=O)Nc3ccccc3C(=O)O)cc2[N+](=O)[O-])cc1	i	0	3	17	16*	i
CSc1nc(C)c(C(=O)C[n+]2ccccc2C)cc1C#N	i	1	0	72*	0	i
O=C(CC(=O)c1ccccc1)CS(=O)(=O)c1ccccc1	i	-4	-4	-10	3	nt
[NH-]c1ncnc2c1N=C[N+]2=CC=CCO	i	2	-1	3	14*	i
COc1cc(/C=C/C(=O)OCC(=O)Nc2ccc3c(c2)OCCO3)ccc1O	i	-1	1	17	-2	i
O=C(CSc1nc2ccccc2c(=O)n1CCCO)Nc1ccc2c(c1)OCCO2	i	0	-1	17	0	nt
CCCOc1ccccc1NC(=O)/C=C/c1ccc(OC)c(S(=O)(=O)N2CCOCC2)c1	nt	1	0	-2	nt	nt
COC(=O)c1ccc(Oc2ccc3nnc(C)n3n2)cc1	i	-3	1	-5	-1	i
O=C(Nc1ccccc1C(=O)O)c1cccc(S(=O)(=O)Nc2ccc(Br)cc2)c1	i	0	0	12	12*	i
CC(=O)c1cccc(NC(=O)CCS(=O)(=O)c2cc3c(cc2C)NC(=O)CO3)c1	i	0	-1	-3	53*	i
CCc1ccc(C(=O)NNC(=O)c2ccc(OCC(=O)N3CCOCC3)c(OC)c2)cc1	i	0	0	3	0	nt
SMILES	TMEM16A act	CRFR2-BP ag	MPTP block	CRFBP-R2 block	GRIN3A LBD mod	TMEM16A inh
O=C(Cc1ccc(Cl)cc1Cl)Nc1ccncc1Cl	i	0	40	-4	-1	25*
CCOc1ccc(C=NNC(=O)c2cccc3ccccc23)cc1OCC	i	-3	0	15	-2	nt
Cc1ccc2nc(SCc3ccc([N+](=O)[O-])cc3)nc(C)c2c1	i	1	1	-6	13*	i
CCCCC(=O)Nc1ccc(C(=O)Nc2ccc(S(=O)(=O)N3CCCC3)cc2)cc1	i	2	0	33	31*	i
O=C(Nc1ccc(Oc2cccnc2)cc1)C1CCN(Cc2ccc(F)cc2)CC1	i	8	1	-11	2	i
Cc1ccsc1C(=O)N1CCCCCC1(C)C(=O)NCC(C)C (stereo not drawn)	nt	nt	1	nt	nt	nt
CCOC(=O)c1cnc(-n2nc(C)cc2C)nc1NCCO	i	2	-5	-9	-1	i
COc1ccccc1NS(=O)(=O)c1cc([N+](=O)[O-])ccc1N/N=C/c1c(C)[nH]c2ccccc12	i	37	0	-92	29*	i
